Source: PubChem BioAssay (National Center for Advancing Translational Sciences (NCATS))
RXFP1 antagonist: antagonists of human relaxin receptor RXFP1 | Q9HBX9 | HEK293-RXFP1, relaxin-stimulated cAMP HTRF, 30 min; active compounds read low | activity change, negative = inhibition, % at 57.5 µM | actives 0.59% (n = 350,000) | AID 1259400;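 active means activity change of -60% or lower, but not beyond a set lower limit; inconclusive means change between -60% and -40%, or beyond the set limit; inactive means change above -40%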
TCR act: activators of T cell receptors; Potency, µM (titrated, usually from 9.22 µM), hits mostly activators; primary human leukocytes, anti-CD3, IL-2 HTRF, 48 h; AID 504894; 330,000 tested, under 10 active
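Compounds are tested in HTS on primary human leukocytes co-incubated with a-CD3 beads for 48 hr. IL-2 output is measured by time-resolved FRET.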
TSHR antag: antagonists of human thyroid stimulating hormone receptor. P16473. activity change, negative = inhibition, % at 11.5 µM. AID 504810. actives 0.2% (n = 330,000). TSHR-expressing cells, TSH-stimulated cAMP HTRF, 2 h; active compounds read low;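 active means activity change below a set negative limit, meaning inhibition stronger than a set level, cut at about -70% in these data; inconclusive means activity change between two set negative limits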
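Read-out is FRET at 665 nm (cryptate excitation 337 nm) from a cryptate-tagged anti-cAMP antibody, competed by cell cAMP against cAMP-d2. Compounds are tested on freshly harvested TSHR cells challenged with 4nM TSH (EC80) for 2 hours at 37 deg C.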
PTHR1 ag: agonists of human PTHR1 parathyroid hormone receptor; HEK293 GP2 PTHR1 cells, GloSensor cAMP luminescence, 1 h; Potency, µM (top dose mostly 115 µM), most hits filed as activators; actives 0.075% (n = 410,000); Q03431; further: nearly all actives have a fitted effect of over 55% in size
Target sequence (Q03431 whole entry, looked up): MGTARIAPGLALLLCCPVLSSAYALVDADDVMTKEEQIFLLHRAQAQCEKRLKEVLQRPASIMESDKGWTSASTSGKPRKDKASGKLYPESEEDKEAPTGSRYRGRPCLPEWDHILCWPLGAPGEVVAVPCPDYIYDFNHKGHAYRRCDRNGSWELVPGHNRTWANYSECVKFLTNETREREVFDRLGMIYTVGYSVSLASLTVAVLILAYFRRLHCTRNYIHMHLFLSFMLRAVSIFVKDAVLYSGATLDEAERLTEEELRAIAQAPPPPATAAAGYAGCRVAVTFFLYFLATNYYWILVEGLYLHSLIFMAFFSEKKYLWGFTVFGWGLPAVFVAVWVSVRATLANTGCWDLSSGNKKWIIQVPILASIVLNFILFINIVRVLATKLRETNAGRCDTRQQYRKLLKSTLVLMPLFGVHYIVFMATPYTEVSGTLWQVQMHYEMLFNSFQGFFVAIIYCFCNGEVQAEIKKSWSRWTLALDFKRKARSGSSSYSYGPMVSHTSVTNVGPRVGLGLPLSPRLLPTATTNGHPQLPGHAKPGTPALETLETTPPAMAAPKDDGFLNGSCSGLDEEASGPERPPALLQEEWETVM
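HEK-293-derived GP2 cells expressing PTHR1 and a GloSensor cAMP reporter, 3,000/well, plated overnight, given luciferin plus IBMX (each 0.5 mM as added) for 1 h at 37 °C, then compound for 1 h at 37 °C. Luminescence was read after 15 min at room temperature.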
RXFP1 ag: activates the human relaxin receptor RXFP1 | Q9HBX9 | HEK293T-RXFP1 cAMP TR-FRET, 30 min; response scale: percent of porcine relaxin response, buffer zero | Potency, µM (series often up to 57.5 µM), hits mostly activators | actives 0.3% (n = 370,000) | AID 2676; further: nearly all actives have a fitted effect of over 60% in size
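Agonist response is measured as cAMP accumulation in an RXFP1-transfected HEK293T line under PDE4 inhibition. Values are scaled between buffer-only and 29 nM porcine relaxin, and EC50s come from standard Hill equation fits.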
NPSR antag: blocks cAMP signaling of the human neuropeptide S receptor. Q6W5P4. CHO-NPSR cells, cAMP TR-FRET, antagonist mode. Potency, µM (series often up to 38.3 µM), most hits filed as inhibitors. actives 1% (n = 220,000); further: nearly all actives have a fitted effect of over 50% in size
Each line names hits and unclear results; the compound was inactive in the other large screens. The entries come from a sample that favours hits as a whole. Unless noted, the call rests on the fitted dose curve; in most records, active means well fitted curve in the direction sought with a large enough effect; inconclusive means small, poorly fitted or top-dose-only effect, or another doubt; inactive means no such curve, though single readings can be large; an effect the other way counts as inactive or inconclusive.

O=C(NCCCN1CCCCCC1)c1ccc2c(c1)NC(=O)C(N1CCOCC1)S2 (centres undefined)	none
CN(C)CCCNc1ncnc2sc(-c3ccccc3)cc12	none
Oc1ccc(O)c(Cc2nc3ccccc3s2)c1	RXFP1 antagonist -77
Cc1coc2c1c(C)cc1oc(=O)c(CC(=O)NCC(=O)O)c(C)c12	none (no result: NPSR antag)
Cc1cccc(-c2c3c(=O)n(C)c(=O)n(C)c3c3cnc4ccccc4n23)c1	none (no result: TCR act, TSHR antag, NPSR antag)
COc1cccc(/C=N/Nc2nc(Nc3ccccc3)nc(-n3nc(C)cc3C)n2)c1O	NPSR antag 2.5µM
CC1(C)CC(=O)C2=C(C1)OC1=C(C(=O)CC(C)(C)C1)C2c1ccc(O)c([N+](=O)[O-])c1	none
c1ccc(-c2cn(-c3ccccc3)c3[n+]2CCS3)cc1	none
Cc1oc2ncnc(N3CCCCC3)c2c1C(=O)Nc1cccc(Cl)c1C	none (no result: TCR act, TSHR antag, NPSR antag)
CCN(c1cccc(C)c1)S(=O)(=O)c1cn(CC(=O)OC)c2ccc([N+](=O)[O-])cc12	TSHR antag -130 (no result: NPSR antag)
CCN(Cc1nc(-c2ccc(OC)cc2)oc1C)S(=O)(=O)c1ccc(C)cc1	none (no result: TCR act, TSHR antag, NPSR antag)
O=C1c2c(O)ccc(O)c2C(=O)c2c(NCCNCCO)ccc(NCCNCCO)c21	RXFP1 antagonist inconclusive, NPSR antag 10µM
CC1CCC(C(C)C)C(OC(=O)Cn2c(-c3ccc(F)cc3)[n+](C)c3ccccc32)C1 (centres undefined)	RXFP1 antagonist inconclusive
S=C(Nc1cccc(Cl)c1)N(CCCN1CCCC1)Cc1cccn1Cc1ccc(Cl)cc1	NPSR antag 10µM
CS(=O)(=O)c1ccc(C(=O)OCC(=O)NC23CC4CC(CC(C4)C2)C3)cc1[N+](=O)[O-]	RXFP1 antagonist -65, TSHR antag -76
CCOC(=O)c1noc2nc(C)n(CC(=O)NC(C)CC)c(=O)c12 (centres undefined)	none (no result: TCR act, TSHR antag, NPSR antag)
O=C(Nc1nc(-c2cccs2)cs1)c1cccc(S(=O)(=O)N2CCCCCC2)c1	NPSR antag 10µM
CSc1cccc(NC(=S)N(CCCN2CCCC2)Cc2cccn2Cc2ccc(Cl)cc2)c1	NPSR antag 5µM
CCOC(=O)c1c(C)[nH]c(C)c1S(=O)(=O)N1CCN(c2cccc(C(F)(F)F)c2)CC1	none (no result: TCR act, TSHR antag, NPSR antag)
CN1CCN(C(=O)c2ccccc2N(Cc2ccccc2)S(=O)(=O)c2ccccc2)CC1	none
O=C(NNc1cc(Br)c(O)c(Br)c1)c1ccccc1	RXFP1 antagonist -96
CO/N=C(/C(=O)N[C@@H]1C(=O)N2C(C(=O)[O-])=C(C[n+]3ccn4ncccc43)CS[C@H]12)c1nsc(N)n1	none (no result: TCR act, TSHR antag, PTHR1 ag, RXFP1 ag, NPSR antag)
CCOC(=O)c1cc(-c2ccccc2)n(CCC(=O)Nc2ccc(C(F)(F)F)cc2)c1C	RXFP1 antagonist -67 (no result: TCR act, TSHR antag, NPSR antag)
CCOC(=O)c1cc(-c2ccccc2)n(CCCC(=O)Nc2ccc(CC)cc2)c1C	none (no result: TCR act, TSHR antag, NPSR antag)
CC1CCC(C(C)C)C(OC(=O)Cn2c(-c3ccccc3)[n+](C)c3ccccc32)C1 (centres undefined)	RXFP1 antagonist -71, NPSR antag inconclusive
Cn1cccc1C(=O)NC(=O)COC(=O)c1ccc(S(C)(=O)=O)c([N+](=O)[O-])c1	RXFP1 antagonist inconclusive (no result: RXFP1 ag, NPSR antag)
CCn1c(=O)c(C(=O)Nc2ccc(C(C)=O)cc2)nc2ccccc21	none (no result: RXFP1 antagonist, TCR act, TSHR antag, NPSR antag)
CCN1/C(=C/C=C/C=C/c2sc3ccccc3[n+]2CC)Sc2ccccc21	NPSR antag 7.9µM (no result: RXFP1 antagonist, TCR act, PTHR1 ag)
CC1=NOC(=O)/C1=C\c1ccc(-c2ccccc2Br)o1	RXFP1 ag 18µM, NPSR antag 10µM
CCCCOC(=O)CNc1n[nH]c(=S)[nH]c1=O	RXFP1 antagonist -63, RXFP1 ag inconclusive, NPSR antag 10µM
CC(C)COC(=O)CNc1n[nH]c(=S)[nH]c1=O	RXFP1 antagonist inconclusive, NPSR antag inconclusive
CC1(C)CC(=O)C2=C(C1)OC1=C(C(=O)CC(C)(C)C1)C2c1ccc(O)cc1O	RXFP1 antagonist inconclusive, TSHR antag inconclusive, NPSR antag 13µM
O=C(CN1C(=O)COc2ccc(S(=O)(=O)N3CCOCC3)cc21)NCc1ccc(F)cc1	none (no result: TCR act, TSHR antag, NPSR antag)
